Bioassay records from PubChem.
TDP1 cell CPT: DT40-hTDP1 cell growth loss with CPT. 420,000 tested, 12% active. chicken DT40 Tdp1-/-;hTDP1 cells + 20 nM CPT, ATP luminescence, 48 h. Potency, µM (doses to about 46.2 µM), inactives show at the top dose activity change, negative = growth inhibition, actives largely listed as inhibitors. AID 686979; also: potency is read from the fitted curve at half-maximal effect; % is scaled to controls: 0 for no effect and ±100 for the full control effect; nearly all actives have a fitted effect of over 55% in size
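Cell growth measured by CellTiter-Glo luminescence after a minimum 48 h, 37 C compound exposure with 20 nM CPT in Tdp1-knockout DT40 cells stably expressing hTDP1, seeded 400/well; qHTS titration format.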
TDP1 inh: inhibitors of human tyrosyl-DNA phosphodiesterase TDP1; Potency, µM (top dose mostly 130 µM), without a hit: at the top dose activity change, negative = inhibition, most hits filed as inhibitors; AID 485290; Q9NUW8; 350,000 tested, 0.28% active; recombinant TDP1, AlphaScreen DNA substrate cleavage; also: potency is read from the fitted curve at half-maximal effect; % is scaled to controls: 0 for no effect and ±100 for the full control effect; nearly all actives have a fitted effect of over 40% in size
Target sequence (Q9NUW8 whole entry, looked up): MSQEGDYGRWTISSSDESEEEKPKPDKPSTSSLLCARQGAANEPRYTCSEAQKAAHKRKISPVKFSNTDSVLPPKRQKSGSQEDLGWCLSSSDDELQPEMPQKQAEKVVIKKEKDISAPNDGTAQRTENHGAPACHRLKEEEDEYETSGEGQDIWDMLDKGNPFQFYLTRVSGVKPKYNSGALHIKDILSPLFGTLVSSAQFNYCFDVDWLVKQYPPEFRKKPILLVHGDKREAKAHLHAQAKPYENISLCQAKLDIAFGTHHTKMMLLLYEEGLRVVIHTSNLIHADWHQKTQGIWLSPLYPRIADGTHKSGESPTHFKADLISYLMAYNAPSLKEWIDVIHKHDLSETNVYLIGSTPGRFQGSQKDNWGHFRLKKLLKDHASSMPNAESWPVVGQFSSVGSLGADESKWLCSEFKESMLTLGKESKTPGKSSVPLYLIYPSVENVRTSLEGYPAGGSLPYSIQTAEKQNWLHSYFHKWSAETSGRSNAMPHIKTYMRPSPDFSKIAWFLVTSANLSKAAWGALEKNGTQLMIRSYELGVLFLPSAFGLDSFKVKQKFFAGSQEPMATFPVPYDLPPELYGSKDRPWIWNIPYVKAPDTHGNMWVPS
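Enzyme-compound mixtures sat 15 min at room temperature, followed by a 5 min reaction with 15 nM final substrate and 10 min with AlphaScreen beads. Recombinant human Tdp1 was used at 1 nM final.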
TGFb SMAD3 inh: TGF-b pathway inhibition; AID 588855; Potency, µM (top dose mostly 46.1 µM), inactives show top-dose activity, negative = inhibition, actives largely listed as inhibitors; 410,000 tested, 1.2% active; HepG2 CAGA-GFP TGF-b/SMAD3 reporter, GFP fluorescence, 18 h; TGF-beta stimulated, 500 pg/mL final; also: potency is read from the fitted curve at half-maximal effect; % is scaled to controls: 0 for no effect and ±100 for the full control effect; nearly all actives have a fitted effect of over 65% in size
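Cell-based qHTS in HEPG2 carrying a CAGA-GFP Smad reporter; compounds added before 500 pg/mL final TGF-beta, 18 h incubation at 37 degrees C, GFP fluorescence quantified per cell by imaging cytometry.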
IL-1B inflam inh: blocks inflammasome-driven IL-1 beta release; THP-1 LPS/ATP IL-1B secretion, AlphaLISA, 16 h; active compounds read low; activity change, % at 57.5 µM; 360,000 tested, 4.7% active; AID 743279; in the data active = activity change below about -50%; inconclusive = mostly about -30% to -49%; also: % is scaled to controls: 0 for no effect and ±100 for the full control effect
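Secreted IL-1B measured by AlphaLISA bead assay after 16 h compound exposure of THP-1 cells; compounds (final up to 57.5 uM) added 1 h before LPS (250 ng/mL) and ATP (1.25 mM) stimulation; lower signal means less secretion.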
TDP1 cell noCPT: qHTS for Inhibitors of human tyrosyl-DNA phosphodiesterase 1 (TDP1): qHTS in cells in absence of CPT; 420,000 tested, 15% active; Potency, µM (doses to about 46.2 µM), inactives show at the top dose activity change, negative = growth inhibition, actives largely listed as inhibitors; DT40 Tdp1-/- hTDP1 cells, no CPT, ATP luminescence, 48 h; also: potency is read from the fitted curve at half-maximal effect; % is scaled to controls: 0 for no effect and ±100 for the full control effect; nearly all actives have a fitted effect of over 55% in size
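Cells were dispensed at 400 per well, compounds added by pin tool, plates incubated ≥48 hr at 37 °C, then CellTiter-Glo added for 30 min at room temperature before luminescence reading. Line: DT40 Tdp1-/- complemented with hTDP1; camptothecin omitted.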
HepG2 viability: kills HepG2 cells in TGF-b inhibitor counter-screen; 410,000 tested, 0.76% active; Potency, µM (series often up to 46.1 µM), for inactives: at the highest dose activity change, negative = cytotoxicity, usual class: cytotoxic; HepG2 CAGA-GFP viability, ATP luminescence, 18 h; also: potency is read from the fitted curve at half-maximal effect
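CellTiter-Glo luminescence gave cytotoxicity after 18 hours at 37 degrees C. The cells were HepG2 CAGA-GFP in 1% FBS DMEM, stimulated with 500 pg/mL TGF-beta after compound addition. %Activity was normalised to no-cell wells (complete cell-killing) and DMSO (no toxicity), and curves were fitted and classified.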
The depositor's hits bear a star; ? = inconclusive; · = no result given; [ ] = another dose, or the depositor's remark. A selection: hits, their analogues and other compounds. The true share with any hit is near 19%. Unless noted, calls follow the shape of the dose curve; as a rule, active = well fitted curve in the direction sought with a large enough effect; inconclusive = small, poorly fitted or top-dose-only effect, or another doubt; inactive = no such curve, though single readings can be large; an effect the other way counts as inactive or inconclusive.

SMILES | TDP1 cell CPT | TDP1 inh | TGFb SMAD3 inh | IL-1B inflam inh | TDP1 cell noCPT | HepG2 viability
O=C(Nc1nccs1)[C@@H]1CC=C[C@@H]2CCN(Cc3ccc(Cl)c(Cl)c3)C(=O)[C@@H]21 | ? | · | -23% | · | ? | -22%
CNC(=O)c1ccc(Nc2nnc(-c3ccc(O)cc3)c3ccccc23)cc1 | -22% | · | -16% | -8 | ? | -6%
Cc1cc(C)n(-c2ccc(C(=O)N3CCN(S(=O)(=O)c4ccc(C(C)C)cc4)CC3)cc2)n1 | ? | 3% | -2% | ? | 15µM* | -14%
CC(=O)N1CCc2c(sc(NC(=O)c3ccc4c(c3)OCCO4)c2C#N)C1 | 4.1µM* | -1% | -17% | 25 | 3.7µM* | -14%
CC(C)NC(=O)CCCOc1ccc(Cl)cc1Cl | -10% | 7% | -1% | -7 | -10% | -9%
C=CCn1c(O)c(N=NC(=S)Nc2ccccc2F)c2ccccc21 | 4.1µM* | 11% | ? | 77 | 2.6µM* | -37%
CC(C)N(c1ccccc1)c1ccc(NC(=O)CCl)cc1 | 16µM* | 9% | ? | -100* | 2.6µM* | -119%
COc1ccc(-c2cc(C(F)(F)F)nc(SCCC(=O)Nc3cccc(O)c3)n2)cc1 | · | 5% | ? | · | · | -99%
C=CCCCCCCCCCBr | · | 6% | · | · | · | ·
N#Cc1c(F)cccc1NCCCn1ccnc1 | -13% | · | 0% | -4 | -13% | -8%
O=C(CCl)N1c2ccccc2CCc2ccccc21 | · | 3% | · | · | · | ·
COc1ccc(Nc2c3c(nc4ccccc24)CCC3)c(OC)c1 | 15µM* | · | ? | ? | 16µM* | -32%
CCC1CCCCN1CCCNC(=O)C1CCC(CNS(=O)(=O)c2c(C)cc(C)cc2C)CC1 (stereo unspecified) | 29µM* | 0% | -7% | -20 | ? | -83%
CCCC(=O)N1CCC1(C)C(=O)Nc1cc(OC)c(OC)c(OC)c1 (stereo unspecified) | -16% | · | -10% | -13 | -13% | -12%
Cc1ccc([N+](=O)[O-])c(Oc2ncnc3c2oc2ccccc23)c1 | ? | 5% | 1% | · | ? | -6%
CN1CCN(CC(C)(C)NS(=O)(=O)c2ccc(Cl)cc2)CC1 | ? | 0% | 38% | -5 | ? | -4%
COc1cc(C(O)c2nc(-c3ccc4ccccc4c3)cs2)ccc1F (stereo unspecified) | 23µM* | · | ? | -17 | 21µM* | -107%
COC(=O)[C@@]12CCCCN1[C@H](c1ccc(-c3ccc(F)cc3)cc1)[C@H]1C(=O)N(C)C(=O)[C@H]12 | ? | 3% | -4% | -14 | 23µM* | -23%
CC(CNC(=O)CN1C(=O)NC2(CCCCC2)C1=O)c1ccccc1 (stereo unspecified) | -1% | 0%[56.1 µM] | -3% | 0 | -1% | 1%
Cc1ccc2c(c1)c1nc3ccccc3nc1n2CCN1CCOCC1 | ? | 1% | 10% | -58* | 18µM* | -4%
COc1ccc(-c2nc3cc(F)ccc3cc2CN(C(=O)c2ccc3c(c2)OCO3)C2CC2)cc1 | 17% | · | · | · | -12% | ·
CC(=O)c1sc(N/N=C\c2ccc(Br)cc2)nc1C | ? | -3% | 30% | -3 | ? | -5%
CCc1cccc(NC(=O)c2cc(S(=O)(=O)N3CCCCCC3)cn2C)c1 | -3% | 4% | 0% | · | -15% | -17%
O=C(CSc1nc2sc3c(c2c(=O)[nH]1)CCCC3)Nc1ccccc1F | ? | -2% | -5% | · | ? | -1%
O=C(CCS(=O)(=O)c1cc(Br)cc2c1N(C(=O)C1CC1)CC2)Nc1ccc(F)cc1 | -3% | 0% | -15% | · | -4% | -8%
SMILES | TDP1 cell CPT | TDP1 inh | TGFb SMAD3 inh | IL-1B inflam inh | TDP1 cell noCPT | HepG2 viability
CCC(C)n1c(SCc2ccccc2)nc2ccsc2c1=O (stereo unspecified) | ? | 0% | ? | 3 | 21µM* | -8%
CCC(C(=O)NCc1ccco1)n1nc(C)n2c(cc3occc32)c1=O (stereo unspecified) | -13% | -8% | 0% | 22 | 10% | -3%
Cc1ccc(NC(=S)N(Cc2cccs2)Cc2cc3cc(C)ccc3[nH]c2=O)cc1 | ? | 3% | ? | -8 | ? | 23%
Cc1ccc(C)c(OCC(=O)Nc2ccccc2C(=O)N2CCN(C)CC2)c1 | -3% | 4% | -7% | -3 | -28% | -17%
Clc1ccc2c(N/N=C/c3ccc(Br)cc3)ccnc2c1 | ? | 3% | 25% | -98* | ? | 1%
Fc1ccc(C2=CC(c3ccc(F)cc3)n3c(nc4ccccc43)N2)cc1 (stereo unspecified) | 15µM* | 9% | -6% | · | 5.2µM* | -22%
CS(=O)(=O)N1CCC2(CCCN(Cc3ccccc3)C2)CC1 | 7% | · | · | · | -9% | ·
CCN(CC)S(=O)(=O)c1cc(-c2nnc(-c3ccc(Br)cc3)o2)ccc1Cl | 12µM* | 2% | -7% | ? | 18µM* | 1%
Cc1ccccc1/C=N/Nc1ccnc2cc(Cl)ccc12 | 10µM* | 1% | 10µM* | -103* | ? | -103%
COc1ccc(OC)c(S(=O)(=O)n2cnc3ccccc32)c1 | ? | · | 2% | 25 | 16µM* | -12%
COc1ccc(-c2csc(NC(=O)COc3ccc(N(C)S(=O)(=O)c4ccc(C)cc4)cc3)n2)cc1 | 5.2µM* | 2% | 0% | 6 | 6.5µM* | 0%
